Inconclusive results are not listed. The source made the active and inactive calls. Unless noted, calls follow the shape of the dose curve; as a rule, active = well fitted curve in the direction sought with a large enough effect; inconclusive = small, poorly fitted or top-dose-only effect, or another doubt; inactive = no such curve, though single readings can be large; an effect the other way counts as inactive or inconclusive.

A short description of assay [1]: qHTS Assay for Identification of Small Molecule Antagonists for NFkB Signaling Pathway. (AID 624479; calls by dose curve;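 also: pathway stimulated with TNF alpha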; also: potency is read from the fitted curve at half-maximal effect). For orientation: qHTS replaces the single test concentration by a dilution series.
Assay [2] in a line: Cell Proliferation Assay against the TMD8 Cell Line (AID 651645).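 Also: cells exposed to compound for 48 h before reading.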 The settings on record: TMD8 DLBCL cell line proliferation/viability; at 46.1 µM (top of the series) unless noted. Summed up:
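Seed log-phase TMD8 cells in RPMI containing 5% FBS, add compounds at once, incubate 48 hours at 37C. Equilibrate to room temperature, add CellTiter-Glo, read luminescence after 15 minutes and express relative to DMSO and bortezomib controls.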

Assay [3] can be described thus: Cell Proliferation Assay against the HBL1 Cell Line (AID 651646).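 Also: cells exposed to compound for 48 h before reading.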 Conditions: HBL1 DLBCL cells; at 46.1 µM (top of the series) unless noted. The method in brief:
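HBL1 ABC DLBCL cells, 500/well in RPMI with 5% FBS, treated for 48 h at 37C. Viability read by CellTiter-Glo luminescence, normalized to DMSO as 100% and 9.2 uM bortezomib as 0%.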

Assay [4] can be described thus: Cell Proliferation Assay against the TMD8 Cell Line (Caspase readout at 16 hrs) (AID 651712). Also: potency is read from the fitted curve at half-maximal effect. The method in brief: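 TMD8 cells in RPMI with 5% FBS were treated with compound for 16 h at 37 C, then caspase 3/7 activation was read by Caspase-Glo luminescence. Percent activity was scaled to DMSO (0%) and 9.2 uM bortezomib final (100%).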
Assay [5] in a line: Cell Proliferation Assay against the TMD8 Cell Line (Caspase readout at 8 hrs) (AID 651713). Also: potency is read from the fitted curve at half-maximal effect. The method in brief: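 TMD8 cells (500/well) in phenol red-free RPMI with 5% FBS were treated with compounds for 8 h at 37C, 5% CO2. Caspase-Glo 3/7 luminescence was read after 15 min at room temperature and normalised to DMSO (0%) and 9.2 uM bortezomib (100%).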

Turning to `O=C(CCCCCCC(=O)Nc1ccccc1)NO`, the Potency result in assay [1] and in assay [5] was “inactive” each time. The viability (% of control) in assay [2] came out at 2.92% [at 92.2 µM]. Also, the viability, percent of control in assay [3] was found to be 3.42% [at 92.2 µM]. Further, the Potency in assay [4] was 0.429 µM (active).
For `O=C1C(Cl)=C(NCCN2CCOCC2)C(=O)c2ncccc21`, the Potency in assay [1] is 2.11 µM (active). In addition, in assay [2], the viability (% of control) was determined as 3.41%. In addition, in assay [3], the viability, percent of control was found to be 2.09%. Besides, the Potency result in assay [4] and in assay [5] was “inactive” in each case.
As for `CC(C)C(=O)Nc1ncc(-c2cc(C(F)F)nn2-c2c(Cl)cccc2Cl)s1`, the Potency was 18.8 µM (active) in assay [1] and 16.6 µM (active) in assay [4]. Further, in assay [2], the viability (% of control) was found to be 9.91%. Moreover, the viability, percent of control in assay [3] came to 14.4%. Besides, in assay [5], the Potency result is “inactive”.
`O=c1cc(N2CCOCC2)oc2c(-c3cccc4c3sc3ccccc34)cccc12`: the Potency was 13.3 µM (active) in assay [1] and 20.9 µM (active) in assay [5]. Further, the viability (% of control) in assay [2] turned out to be 2.51%. Further, in assay [3], the viability, percent of control turned out to be 2.43%.
Regarding `CCOC(CN1C(=O)[C@](CC(=O)Nc2ccc(C)cc2)(NC(=O)Nc2ccc(C)cc2)c2ccccc21)OCC`, the Potency in assay [1] was 18.8 µM (active). Further, the viability (% of control) in assay [2] amounted to 16.8%. In assay [3], the viability, percent of control was 4.35%.
`CC(C)(C(=O)NCC(F)(F)C(F)(F)F)C(=O)N[C@@H]1C(=O)Nc2ccccc2-c2ccccc21`: the Potency result in assay [1], in assay [4] and in assay [5] was “inactive” in each case. In assay [2], the viability (% of control) turned out to be 61.9%. Also, the viability, percent of control in assay [3] was found to be 73.4%.
In the case of `c1ccc2c(-c3cnn4cc(-c5ccc(N6CCNCC6)cc5)cnc34)ccnc2c1`, the Potency in assay [1] is 18.8 µM (active). Besides, in assay [2], the viability (% of control) amounted to 0.905%. In assay [3], the viability, percent of control worked out at 3.84%.
For `CC(C)(C)COc1ccc(-n2cc(C(=O)O)cn2)cc1C#N`, the Potency entry in assay [1], in assay [4] and in assay [5] was “inactive” throughout. The viability (% of control) in assay [2] was found to be 88.1%. The viability, percent of control in assay [3] was 90.4%.
As for `CN(C)Cc1ccc(-c2nc3cccc4c3n2CCNC4=O)cc1`, the Potency in assay [1] is 23.7 µM (active). Moreover, in assay [2], the viability (% of control) turned out to be 17%. Moreover, in assay [3], the viability, percent of control came to 60.9%.
Turning to `O=C1Nc2ccc(Cl)cc2C(C#CC2CC2)(C(F)(F)F)O1` (stereo not given), the Potency in assay [1] was 30.6 µM (active).
In the case of `CC(C)(C)C(=O)Oc1ccc2c(c1)nc(NC(=O)c1cccc([N+](=O)[O-])c1)n2CCCO`, the Potency in assay [1] is 4.73 µM (active). In assay [2], the viability (% of control) was 0.179%. The viability, percent of control in assay [3] stood at 16.8%. In addition, the Potency result in assay [4] and in assay [5] was “inactive” in each case.
Regarding `CC(C)(C)c1cc(C(=O)O)c(NC(=O)Nc2ccc3[nH]ncc3c2)s1`, the Potency result in assay [1], in assay [4] and in assay [5] was “inactive” throughout. For the same molecule, the viability (% of control) in assay [2] is 99.7%. Besides, the viability, percent of control in assay [3] is 100%.
Take `COc1cc2nc(-c3ccc(N4CCN(C)CC4)cc3)nc(NCCN3CCOCC3)c2cc1OC`: in assay [1], the Potency entry is “inactive”. Besides, the viability (% of control) in assay [2] was found to be 1.8%. The viability, percent of control in assay [3] stood at 5.66%. For the same molecule, the Potency in assay [5] was 29.6 µM (active).
For the molecule `CC(C)[C@H](CO)Nc1nc(Nc2ccc(C(=O)O)c(Cl)c2)c2ncn(C(C)C)c2n1`, the Potency entry in assay [1], in assay [4] and in assay [5] was “inactive” throughout. Moreover, the viability (% of control) in assay [2] amounted to 83.7%. The viability, percent of control in assay [3] amounted to 129%.
`O=C(O)c1ccc(-c2cc3cccnc3c(-c3ccc4nonc4c3)n2)cc1`: the Potency entry in assay [1], in assay [4] and in assay [5] was “inactive” in each case. Also, the viability (% of control) in assay [2] worked out at 111%. The viability, percent of control in assay [3] is 91.1%.
As to `O=C(Nc1ccccc1-c1cn2c(CN3CCNCC3)csc2n1)c1cnc2ccccc2n1`, the Potency result in assay [1] and in assay [4] was “inactive” each time. Besides, the viability (% of control) in assay [2] worked out at 2.49%. In addition, the viability, percent of control in assay [3] worked out at 2.43%.
Regarding `CN(C)C1CCN(C(=O)c2ccc(NC(=O)Nc3nc(N4CCOCC4)nc(N4CCOCC4)n3)cc2)CC1`, in assay [1], the Potency result is “inactive”. In addition, the viability (% of control) in assay [2] amounted to 2.35%. For the same molecule, in assay [3], the viability, percent of control is 26.9%. Besides, in assay [4], the Potency is 6.62 µM (active).
Take `CC(=O)Nc1ccc([C@H](C)C(=O)Nc2ncc(C(C)C)s2)cc1`: the Potency in assay [1] was 0.335 µM (active). Moreover, the viability (% of control) in assay [2] is -0.0002%. Besides, the viability, percent of control in assay [3] came out at 33.5%.
Consider `O=C(N[C@@H](c1ccccc1)[C@@H]1CCCCN1)c1cccc(C(F)(F)F)c1Cl`, for which the Potency entry in assay [1] and in assay [5] was “inactive” each time. Moreover, in assay [2], the viability (% of control) is 74.3%. Moreover, in assay [3], the viability, percent of control turned out to be 28.1%.
For the molecule `Cc1ccc(F)c(NC(=O)Nc2ccc(-c3cccc4[nH]nc(N)c34)cc2)c1`, the Potency in assay [1] is 1.49 µM (active). In addition, the viability (% of control) in assay [2] stood at 4.9%. In addition, the viability, percent of control in assay [3] is 8.04%. Besides, the Potency entry in assay [4] and in assay [5] was “inactive” throughout.
With `N#Cc1ccc(NC(=O)Nc2ccccc2Br)c2n[nH]nc12`, the Potency result in assay [1], in assay [4] and in assay [5] was “inactive” throughout. Besides, the viability (% of control) in assay [2] stood at 12.8%. The viability, percent of control in assay [3] worked out at 69.7%.
As to `COc1cccc2c1CCCC2CCCN1CCN(C2CCCCC2)CC1` (stereo not given), in assay [1], the Potency result is “inactive”. The viability (% of control) in assay [2] was determined as 1.09%. For the same molecule, the viability, percent of control in assay [3] was 28.8%. Further, the Potency in assay [4] was 23.5 µM (active); in assay [5] it was 29.6 µM (active).
As for `COc1cc(N2CCC(N3CCN(C)CC3)CC2)ccc1Nc1ncc(Cl)c(Nc2ccccc2S(=O)(=O)C(C)C)n1`, the Potency was 11.9 µM (active) in assay [1] and 23.5 µM (active) in assay [5]. For the same molecule, the viability (% of control) in assay [2] was found to be 3.22%. In assay [3], the viability, percent of control is 3.91%.
As for `Cc1nc(N)sc1-c1ccnc(Nc2ccc(N3CCOCC3)cc2)n1`, the Potency in assay [1] is 2.66 µM (active). For the same molecule, in assay [2], the viability (% of control) turned out to be 4.33%. Besides, the viability, percent of control in assay [3] was 24.4%.
Take `OC[C@H]1O[C@@H](n2cnc3c2NC=NC[C@@H]3O)C[C@H]1O`: the Potency result in assay [1], in assay [4] and in assay [5] was “inactive” each time. Further, the viability (% of control) in assay [2] came out at 95.3%. Also, in assay [3], the viability, percent of control amounted to 105%.

These data come from PubChem BioAssay (NCATS).
